From PubChem
Pf Dd2 growth: blocks in vitro growth of P. falciparum Dd2 | P. falciparum Dd2 growth, SYBR Green, 72 h | Potency, µM (highest dose often 28.9 µM), actives largely listed as inhibitors | 120,000 tested, 4.3% active | AID 1347417; active means well fitted inhibition curve with a large enough effect; further: nearly all actives have a fitted effect of over 65% in size
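Readout: SYBR Green fluorescence, 485 nm excitation, 535 nm emission, after ~16 h lysis at 37C. Before that, Dd2-infected red cells (2.5% hematocrit) grew 72 h with compound, 29 uM top final concentration.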
Of the large screens only hits and unclear results are named; the others gave an inactive call; ! = not confirmed by another sample. Only a selection was taken, and hits are over-represented in it overall.

Cc1ncsc1CCCNc1nc(-c2ccccn2)nc2c1CCNCC2	none
CC(C)CN1C(=O)c2cccn2CC1C(=O)N1CCCC1 (centres undefined)	none
O=C(NCCCn1nnc2ccccc21)C1NCCc2[nH]cnc21 (centres undefined)	none
COc1cccc(C(=O)N[C@H]2[C@H](O)[C@H](O)C[C@@H]2c2cccnc2)c1	none
Cc1ccc(OCC(=O)NCCC2CCN(C(=O)Nc3ccc(F)cc3)CC2)cc1	Pf Dd2 growth 13µM
Cc1cc(-c2nc3ccncc3[nH]2)c(C)[nH]1	Pf Dd2 growth 20µM!
O=C1CC(c2noc(-c3ccc(C(F)(F)F)cc3)n2)CN1C1CCCCC1 (centres undefined)	none
CCOC(=O)c1cnc2ccc(OC(F)(F)F)cc2c1Nc1ccccc1C(=O)O	Pf Dd2 growth 10µM
CCOc1ccc(CN2CCN(C3CCN(C(C)C)CC3)CC2CCO)cc1 (centres undefined)	none
Cc1cc(C(=O)N2CCC3(CCNCC3)CC2)c2cccc(C)c2n1	none
CN1CCN2C[C@@H](NC(=O)c3ccc(C#CC(C)(C)O)o3)C[C@H]2C1	none
O=C(CCCCCn1c(=O)[nH]c2ccccc2c1=O)NCc1ccccc1	Pf Dd2 growth 10µM
COc1cc(C2CC(=O)N(CC(=O)Nc3ccccc3F)c3ccccc3S2)cc(OC)c1OC (centres undefined)	Pf Dd2 growth 3.2µM
Cc1ccc(NC(=O)Cn2cc3c(n2)CCCC3)c(C)c1	none
O=C(C1CC2(CCNCC2)CN1)N1CCc2c(nc(CC3CC3)[nH]c2=O)C1 (centres undefined)	none
CCOC(=O)C1(Cc2cccc(OC)c2)CCCN(Cc2cnc[nH]2)C1 (centres undefined)	none
O=C(CCC1CCCC1)N1CCC2(CCCCO2)CC1	none
O=C(CN1CCOc2ccccc2C1)N[C@H]1CCOC[C@H]1C1CCOCC1	none
COc1ccccc1CNC[C@H]1O[C@@H]2C[C@@H](CC(=O)N3CCC(F)(F)C3)O[C@@H]2[C@@H]1O	none
Cc1nc2cccnc2n1CC1CCCN(S(=O)(=O)c2ccc(F)c(F)c2)C1 (centres undefined)	none
CCOc1ccc(-c2ccnc(N3CCNC(C)C3)n2)cc1C(=O)O (centres undefined)	none
CCc1cccc(-n2nnnc2N2CCN(C(=O)NC(C)c3ccccc3)CC2)c1 (centres undefined)	none
CSCCCN1CCC(Oc2ccc3ncccc3c2)(C(=O)O)CC1	none
COc1ccc(C(=O)N2CCCC(O)(CN3CCCC3)C2)c(OC)c1 (centres undefined)	none
Cc1cccn2c(=O)cc(COc3cccc(NC(=O)Nc4cccc(Cl)c4)c3)nc12	none
Cc1oc2c(c1C(=O)NCc1ccncc1)CN(Cc1cccc(F)c1)CC2	Pf Dd2 growth 10µM
Cc1nn(-c2ccccc2)nc1C(=O)N[C@H](C)c1onc(-c2cccnc2)c1C(=O)O	none
COc1cccc(Nc2ccc3c(n2)C(C)(C(=O)NC(C)C)CN(C)C3)c1 (centres undefined)	Pf Dd2 growth 2.51µM
CCc1nccn1CCC(=O)N[C@H]1CN(C(=O)COC)C[C@@H]1C1CC1	none
CC(C)c1nc2c(c(-c3ccc(O)cc3)n1)CCN(CC1CCCCC1)CC2	Pf Dd2 growth 1.1µM
CC1CCCCN1C(=O)Cn1ccn2nc(-c3ccc(F)cc3)c(CO)c2c1=O (centres undefined)	none
C=CCn1cc2c3c(cccc31)[C@H](CC(C)C)N[C@H](C(=O)NCc1ccccn1)C2	Pf Dd2 growth 11µM
COc1ccc(-c2cn3c(n2)CO[C@@H](CNC(=O)c2ccccc2OC)C3)cc1	none
Cc1cc(Cl)ccc1NC(=O)NCC1CCOCC1	none
O=C(Cn1ccn2nc(-c3ccccc3)c(CO)c2c1=O)Nc1cccc(C(F)(F)F)c1	none
Cc1cn2nc(C(=O)NC3CCCC3)cc2c(N2CCCC2)n1	none
Cc1nc2scc(CC(=O)N3CCCCC3)n2c(=O)c1-c1cc(C)n(-c2ccc(F)cc2)n1	none
Cc1ccc(C(=O)N2C[C@@H](Oc3cccnc3)C[C@H]2C(N)=O)s1	none
CCOC(=O)c1cc(-c2ccccc2)n(CCCC(=O)Nc2cccc(C)c2)c1C	none
COc1cc(=O)n2c(c1C(=O)NCc1ccccc1C(F)(F)F)CCCC2	none
COCC1CN(C)CC12CCN(S(=O)(=O)c1cccs1)CC2 (centres undefined)	Pf Dd2 growth 3.5µM
Cc1ncsc1CN1CCCCCCNC(=O)[C@@H]2C[C@@H](C(=O)N3CCc4ccccc4C3)C[C@@H]21	Pf Dd2 growth 4.47µM
Cc1ccccc1C(=O)N1CCC2(C1)C(=O)N(CCc1ccccc1)c1ccccc12 (centres undefined)	none
COc1ccccc1OCCn1c(-c2ccc(Cl)cc2)nc2ccccc2c1=O	none
O=c1[nH]c(C2CCN(Cc3ccc(-c4cccnc4)cc3)CC2)nc2ccc(F)cc12	Pf Dd2 growth 4.5µM!
CNC(=O)[C@@H]1CN(C(=O)c2ccoc2C)C[C@H]1c1nc(C)no1	none
Cc1ccc2c(C)c(C(=O)N3CCOCC(CO)C3)oc2c1 (centres undefined)	none
Cc1noc([C@H]2CCN(C(=O)c3ccc4ccccc4n3)C[C@H]2NC(=O)C2CC2)n1	none
COC1CN(c2cccc(F)c2)C12CCN(C(=O)C1CCC1)CC2 (centres undefined)	none
COCC(=O)N1CCCN(C(=O)C2CC2)c2ccccc21	none
C[C@H](NC(=O)C[C@@H]1c2nc(NC(=O)c3ccc(F)cc3)sc2C[C@@H]2[C@](C)(CO)[C@H](O)CC[C@]21C)c1ccccc1	Pf Dd2 growth 2.5µM
COC(=O)c1ccc2nc(C[C@@H]3C[C@@H](C(C)C)[C@H](CNC4CCN(C)CC4)C=C3C)[nH]c2c1	Pf Dd2 growth 3.2µM
O=C(NC[C@H]1O[C@@H](CO)[C@@H](O)[C@H]1N1CCCCC1)c1ccccc1	none
O=C(O)c1ccc(-c2ncc3cnc(C4=CCOCC4)cn23)cc1	none
CC(C)CCN1CCC(N2CCN(S(=O)(=O)c3ccc(Cl)cc3)CC2)C1=O (centres undefined)	none
CC1(CNC(=O)c2ccccc2Cl)CCOCC1	none
Cc1cc(C)c(CNC(=O)c2cc(-c3cccc4[nH]ccc34)cc3ncn(C)c23)c(=O)[nH]1	none
NCc1cccc(-c2ccc3c(c2)C(=O)N2CC[C@H](NC(=O)c4cccc(F)c4)[C@H]2C(=O)N3)c1	none
CCN(Cc1ccccc1)c1nc2c(S(=O)(=O)c3ccccc3)nnn2c2ccc(Cl)cc12	Pf Dd2 growth 6.3µM
CNC(=O)[C@@H]1C[C@@H](n2cc(CNC(=O)Nc3ccc(Cl)cc3)nn2)CN1	none
O=C1N[C@H](CCC(=O)N2CCN(CCc3ccncc3)CC2)C(=O)Nc2ccccc21	none
O=C(COc1ccc(F)cc1)NC1CCN(c2cc(C(F)(F)F)ncn2)CC1	Pf Dd2 growth 5.6µM
CC(C)CN1C(=O)CCc2cc(NC(=O)c3c(F)cccc3F)ccc21	none
CCCN1CCC2(CCN(C(=O)c3ccccc3)CC2)Oc2ccccc21	none
COc1cc(C2c3c(-c4ccc(C)cc4)n[nH]c3C(=O)N2c2ccc(F)cc2)ccc1O (centres undefined)	none
Cc1ccc(OCCC2CCN(C(=O)Cc3cccnc3)C2)cc1 (centres undefined)	none
Cc1ccccc1C(=O)N1CCC2(CC1)C(=O)NCN2Cc1ccc(Cl)cc1	none
Cc1ccc(C)c(NC(=O)CN2C(=O)NC3(CCC(C)CC3)C2=O)c1 (centres undefined)	none
COc1ccccc1C(=O)N1CCC(c2n[nH]c(=O)n2-c2ccccc2)CC1	none
CC(C)C(=O)N1CCC2(CC1)CC(N1CCCC1)CCO2 (centres undefined)	none
O=C(O)c1cccc([S+](=O)([O-])N2CC(CNC(=O)c3ccccc3)C3(CN(c4ccccc4)C3)C2)c1 (centres undefined)	none
Cc1ccc(-c2nc3cccc(C)n3c2Nc2ccc3c(c2)OCO3)o1	none
CC(C)(C)OC(=O)N1CCC(c2c(C(=O)NCc3ccc4c(c3)OCO4)cnn2-c2ccc(F)cc2F)CC1	Pf Dd2 growth 7.94µM
Cc1cccc(C)c1-n1ncc(C(=O)NCCN2CCN(C)CC2)c1C1CCN(C(=O)OC(C)(C)C)CC1	none
COCCN1C(=O)CS(=O)(=O)C12CCN(C(=O)c1cc(Cl)ccc1OC)CC2	none
O=C(CCC[C@@H]1[C@H]2CCCN3CCC[C@@H](CN1C(=O)c1cccnc1)[C@@H]23)N1CCCC1	none
CCOC(=O)c1cccc(NC(c2nnc(-c3ccccc3)o2)c2ccccc2F)c1 (centres undefined)	none
